CapD inh – Bacillus anthracis CapD inhibitors, primary screen, biochemical, fluorescence intensity; CapD gamma-glutamyltranspeptidase (Bacillus anthracis Ames Ancestor); purified CapD enzyme, fluorescence intensity read-out; stronger effect = lower value; z-score (no concentration beside the values); 140,000 tested, 0.23% active; AID 492967, 2010; in the data active = z-score mostly below about -2.9, no sharp cut-off; inactive = mostly above about -1.9
Of the large screens only hits and unclear results are named; the others gave an inactive call; ! = a repeat was not active. The sample as a whole holds a higher share of hits than the screen did.

COc1ccc(C(=O)c2coc3ccc(OC)cc3c2=O)cc1	none
CC1(C)OC(=O)C(=Cc2ccc(-c3ccccc3)o2)C(=O)O1	none
N=C(N)SCc1c(Cl)cccc1Cl	none
O=C(c1ccc(Cl)cc1)N1CCSC1=S	CapD inh -3.5
COc1cc(/C=C2/C(=N)N3C(=NC2=O)SN=C3S(=O)(=O)C(C)C)cc(Cl)c1OC(=O)c1ccco1	none
CCOC(=O)C1=C(C)NC(=O)CC1c1ccc(Cl)cc1Cl (centres undefined)	none
CC(=O)Oc1ccc(-c2ccc(C(=O)O)cc2)cc1	none
CCC1CCCCN1C(=O)CSc1nc2ccccc2s1 (centres undefined)	none
N#CC1=C(N)OC(C2CC2)=C(C#N)C1c1cccs1 (centres undefined)	none
CSC1=NC(=Nc2cccc(C)c2)C2(CCCCC2)N1c1ccccc1C	none
Cc1ccc(C2CCN(C(=S)NCc3ccccc3)C2)cc1 (centres undefined)	none
CSCCC(C(=O)O)N1C(=O)/C(=C/c2ccc(O)cc2)SC1=S (centres undefined)	CapD inh -4
CCC(=O)Nc1ccc(C(=O)N/N=C/c2ccc(C#N)cc2)cc1	none
N#CCOC(=O)/C=C\c1ccccc1	none
O=C1NC(=O)C2C1Sc1[nH]c(=O)sc1C2c1ccco1 (centres undefined)	CapD inh -4.13
CN(C)CCN1C(=O)C(=O)/C(=C(/O)c2ccccc2)C1c1ccco1 (centres undefined)	none
O=c1[nH]cnc2c1sc(=S)n2-c1ccccc1	CapD inh -5.4!
NC1=NC(Cc2ccccc2)CC(=O)N1 (centres undefined)	none
Cc1ncc(CO)c2cc(C(=O)Nc3ccccc3S(N)(=O)=O)c(=O)oc12	none
CC(C)Nc1nc2cc(Cl)ccc2s1	none
Fc1ccc(Nc2nc3nonc3nc2Nc2ccc(F)cc2F)c(F)c1	none
CCOc1cccc2c1N(C(=O)c1ccc(Cl)cc1Cl)C(C)(C)C(=S)C2=C1SC(C(=O)OC)=C(C(=O)OC)S1	none
CC(=O)c1ccc2c(c1)CCO2	none
CC1(C)CN=C(Nc2ccc(C(F)(F)F)cc2)S1	none
CCN(Cc1ccncc1)S(=O)(=O)c1ccc(Br)cc1	none
COc1ccc(C2c3sc(=O)[nH]c3SC3C(=O)N(c4ccccc4)C(=O)C32)cc1 (centres undefined)	none
C=CCOC(=O)C1=C(C)OC(N)=C(C#N)C1c1ccccc1[N+](=O)[O-] (centres undefined)	none
Cc1cc(/N=C/C=C2\N(C)c3ccccc3C2(C)C)n(CCC#N)n1	CapD inh -4.36
COc1ccc(C2C(C(=O)/C=C/c3ccccc3)=C(O)C(=O)N2CCO)cc1 (centres undefined)	CapD inh -3.95
COC(=O)c1c(C)[nH]c(C)c1/C=N/OC(=O)c1ccco1	none
CCN1C(=O)c2ccc(C(=O)Nc3ccc(C(=O)O)cc3)cc2C1=O	none
COc1ccc2c(c1)c(CC(=O)Nc1c(C)n(C)n(-c3ccccc3)c1=O)c(C)n2C(=O)c1ccc(Cl)cc1	none
CC1Cc2ccccc2N1C(=O)c1cccc(C(=O)N2c3ccccc3CC2C)n1 (centres undefined)	none
CCOC(=O)CNc1ncnc2scc(-c3ccccc3)c12	none
Cc1c(C#N)c(O)n(CCO)c(=O)c1N=Nc1cccc(C(=O)O)c1	CapD inh -8.28
Cc1oc(-c2ccc(C(=O)O)cc2)nc1CSc1ccc(Cl)cc1	none
N#Cc1c(C(F)(F)F)cc(-c2cccs2)nc1SCC(=O)NC1CC1	none
c1ccc2c(c1)sc1ccccc12	CapD inh -10
Cc1snc(S(=O)(=O)/C(C#N)=N/Nc2cccc(C(F)(F)F)c2)c1C#N	none
O=S(=O)(NC1CCN(Cc2ccc3ccccc3c2)C1)c1cc(C(F)(F)F)cc(C(F)(F)F)c1 (centres undefined)	none
COc1ccc([S+]2CCCCC2)cc1	CapD inh -4.91
CCOC(=O)C1=C(N)n2c(s/c(=C\c3ccc(F)cc3)c2=O)=C(C(=O)OCC)C1c1ccc(F)cc1 (centres undefined)	none
COc1ccc(-c2nc3c(sc(=S)n3-c3ccccc3)c(=O)[nH]2)cc1	none
COc1ccc(-n2nc(C(=O)N3CCCC3)c3c4ccccc4n(C)c3c2=O)cc1	none
C=CCNC(=O)CC1CCCCC1	none
COc1cccc(CSc2nnc(-c3cc4occc4n3C)n2-c2ccccc2C)c1	none
C=CCSc1nc2c(c(=O)n(C)c(=O)n2C)n1Cc1cccc(C)c1	none
COc1ccc(C2C(C(=O)N3CCCC3)CC(=O)N2c2ccc(OC)cc2)cc1 (centres undefined)	none
N#Cc1c(-c2cccs2)[nH]c(=S)[nH]c1=O	none
CCOC(=O)/C=C(\C)Nc1ccc2cn[nH]c2c1	none
CC1(C)CC(=O)C2=C(C1)Nc1[nH]n(-c3ccccc3)c(=O)c1C2c1ccco1 (centres undefined)	CapD inh -4.6
O=C(N/N=C/c1ccccn1)c1ccc([N+](=O)[O-])o1	CapD inh -4.3
N#Cc1ccc2c(c1)nc1c3ccc(C(=O)O)c4c(C(=O)O)ccc(c(=O)n21)c43	none
NC(=O)C1CCN(C(=O)c2ccc(/C=C3/Oc4ccccc4N(Cc4ccccc4F)C3=O)cc2)CC1	none
CN(C)c1ccc(/C=C(\C#N)C(N)=C(C#N)C#N)cc1	none
CCCOc1cccc(C(=O)Nc2ccc(Cc3ccncc3)cc2)c1	none
CCOc1ccc(/C=C2/C(=O)N(C)C(=S)N2CC(=O)OC)c(OCC)c1	none
S=c1c2c(nc3nc[nH]n13)CCC2	CapD inh -5.7

Source: PubChem
